Experimental data published in the supplement of paper PMC8728848.
The sample as a whole holds a higher share of the strongest signals than the screen did.

Test system: Gal(b1-3)GlcNAc(b1-3)Gal(b1-4)Glc
Assay: glycan array binding signal (z-score within array); higher = stronger binding
Conditions: glycan notation: IUPAC condensed, linker removed
Summary of the method: (§1)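 The Consortium for Functional Glycomics database supplied 3228 glycan arrays, of which those lacking an available protein sequence were dropped. The binding signal, a within-array Z-score, was averaged across arrays of the same protein sequence and across linkers. Negative scores can be read as non-binding.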

Sequence of Aggrecan (Rattus norvegicus), NP_071526 (chain, as listed by the source): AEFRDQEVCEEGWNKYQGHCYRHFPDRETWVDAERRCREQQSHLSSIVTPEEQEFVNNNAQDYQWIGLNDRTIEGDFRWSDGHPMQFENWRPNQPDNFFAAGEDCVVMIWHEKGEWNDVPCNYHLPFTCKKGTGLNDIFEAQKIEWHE
Sequence of Avaren (Actinomycete K97) (chain, as listed by the source): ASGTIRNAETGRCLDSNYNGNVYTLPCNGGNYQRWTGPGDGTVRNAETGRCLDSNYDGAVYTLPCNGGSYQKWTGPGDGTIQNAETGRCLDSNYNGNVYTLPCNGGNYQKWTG
Sequence of C3b (Homo sapiens), P01024 (P01024 23-667): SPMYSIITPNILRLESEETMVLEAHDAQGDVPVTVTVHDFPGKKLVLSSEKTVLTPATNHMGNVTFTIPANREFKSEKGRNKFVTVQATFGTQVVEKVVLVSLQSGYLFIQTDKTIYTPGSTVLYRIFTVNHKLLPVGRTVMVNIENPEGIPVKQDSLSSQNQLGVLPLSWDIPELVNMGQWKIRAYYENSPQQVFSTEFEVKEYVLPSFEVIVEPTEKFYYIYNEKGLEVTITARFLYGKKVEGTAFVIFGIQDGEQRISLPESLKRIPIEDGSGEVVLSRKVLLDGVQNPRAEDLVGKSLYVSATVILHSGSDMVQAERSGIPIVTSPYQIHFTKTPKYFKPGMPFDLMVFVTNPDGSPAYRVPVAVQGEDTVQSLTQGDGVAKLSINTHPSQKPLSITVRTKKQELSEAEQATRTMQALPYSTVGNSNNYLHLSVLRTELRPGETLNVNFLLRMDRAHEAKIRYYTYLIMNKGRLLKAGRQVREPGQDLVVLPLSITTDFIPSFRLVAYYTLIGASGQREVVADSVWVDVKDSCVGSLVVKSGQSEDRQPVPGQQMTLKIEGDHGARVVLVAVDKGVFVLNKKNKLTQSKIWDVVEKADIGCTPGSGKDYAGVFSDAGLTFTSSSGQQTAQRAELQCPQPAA
Sequence of 6RG (Lolium perenne) (chain, as listed by the source): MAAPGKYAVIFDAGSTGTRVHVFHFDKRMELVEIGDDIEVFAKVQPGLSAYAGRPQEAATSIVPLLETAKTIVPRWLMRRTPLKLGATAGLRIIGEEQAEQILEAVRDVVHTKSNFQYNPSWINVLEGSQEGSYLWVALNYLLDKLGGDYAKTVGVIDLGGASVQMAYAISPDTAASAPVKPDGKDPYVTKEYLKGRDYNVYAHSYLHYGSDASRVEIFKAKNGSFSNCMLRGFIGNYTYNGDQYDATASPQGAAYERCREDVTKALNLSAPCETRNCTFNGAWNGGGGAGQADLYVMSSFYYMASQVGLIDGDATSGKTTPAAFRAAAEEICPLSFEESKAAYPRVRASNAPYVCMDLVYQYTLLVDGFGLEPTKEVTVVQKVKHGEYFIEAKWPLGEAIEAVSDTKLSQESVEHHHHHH
Sequence of Neurocan (Homo sapiens), O14594 (O14594 other isoform, or with tags, fused parts or gaps): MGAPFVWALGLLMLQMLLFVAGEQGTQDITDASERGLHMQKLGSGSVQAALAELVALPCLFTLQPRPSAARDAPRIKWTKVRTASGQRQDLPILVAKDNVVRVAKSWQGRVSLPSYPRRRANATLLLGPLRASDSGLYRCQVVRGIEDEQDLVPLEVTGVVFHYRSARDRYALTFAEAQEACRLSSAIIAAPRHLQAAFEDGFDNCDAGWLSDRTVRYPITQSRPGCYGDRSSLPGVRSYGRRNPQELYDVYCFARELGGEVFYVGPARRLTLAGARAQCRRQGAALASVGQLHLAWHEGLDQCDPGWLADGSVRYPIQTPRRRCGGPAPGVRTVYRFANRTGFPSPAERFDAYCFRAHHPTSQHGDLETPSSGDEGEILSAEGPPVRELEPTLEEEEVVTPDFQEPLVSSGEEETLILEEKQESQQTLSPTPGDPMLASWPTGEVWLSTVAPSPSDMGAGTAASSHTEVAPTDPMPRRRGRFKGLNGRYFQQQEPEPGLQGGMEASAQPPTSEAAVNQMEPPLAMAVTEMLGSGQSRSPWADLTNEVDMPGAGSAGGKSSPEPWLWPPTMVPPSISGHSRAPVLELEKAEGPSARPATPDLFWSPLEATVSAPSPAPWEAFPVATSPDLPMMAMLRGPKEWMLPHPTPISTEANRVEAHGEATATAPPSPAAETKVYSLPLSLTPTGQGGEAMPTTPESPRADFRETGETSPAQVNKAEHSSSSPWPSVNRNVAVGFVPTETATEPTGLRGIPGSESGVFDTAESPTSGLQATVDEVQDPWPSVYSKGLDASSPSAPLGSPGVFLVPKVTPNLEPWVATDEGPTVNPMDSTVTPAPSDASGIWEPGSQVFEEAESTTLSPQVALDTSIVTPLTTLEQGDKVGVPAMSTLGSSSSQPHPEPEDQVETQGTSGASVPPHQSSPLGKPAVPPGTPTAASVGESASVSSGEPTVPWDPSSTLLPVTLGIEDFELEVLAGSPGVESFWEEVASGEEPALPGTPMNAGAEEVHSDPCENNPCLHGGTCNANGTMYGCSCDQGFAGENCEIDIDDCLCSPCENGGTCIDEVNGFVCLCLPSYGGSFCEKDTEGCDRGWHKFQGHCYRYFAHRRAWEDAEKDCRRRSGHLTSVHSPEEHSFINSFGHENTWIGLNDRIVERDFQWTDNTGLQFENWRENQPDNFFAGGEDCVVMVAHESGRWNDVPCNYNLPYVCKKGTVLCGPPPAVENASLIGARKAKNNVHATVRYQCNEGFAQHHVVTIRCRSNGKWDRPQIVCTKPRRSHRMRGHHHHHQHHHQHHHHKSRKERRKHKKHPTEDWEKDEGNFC
Sequence of Regenerating Gene IV (Homo sapiens), Q9BYZ8 (Q9BYZ8 whole entry, looked up): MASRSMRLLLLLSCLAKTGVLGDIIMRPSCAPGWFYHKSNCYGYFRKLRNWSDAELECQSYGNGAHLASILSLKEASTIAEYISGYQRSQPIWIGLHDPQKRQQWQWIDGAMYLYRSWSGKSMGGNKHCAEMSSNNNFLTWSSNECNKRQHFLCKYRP

Substance	glycan array binding signal (z-score)
6RG (Lolium perenne)	6.36
Aggrecan (Rattus norvegicus), NP_071526	0.002
Avaren (Actinomycete K97)	0.952

Test system: Gal(b1-3)[Fuc(a1-4)]GlcNAc(b1-3)Gal(b1-3)[Fuc(a1-4)]GlcNAc
Assay: as above
Conditions: glycan notation: IUPAC condensed, linker removed
Summary of the method: as §1

Substance	glycan array binding signal (z-score)
Neurocan (Homo sapiens), O14594	2.48
C3b (Homo sapiens), P01024	0.483
Aggrecan (Rattus norvegicus), NP_071526	0.137
Regenerating Gene IV (Homo sapiens), Q9BYZ8	-0.411
